This is an account of results in ChEMBL document CHEMBL3988442, “University of Dundee, Small-Polar-MMV Screening Library” (2021).

The experiment concerns the target AMP-activated protein kinase, AMPK (Homo sapiens) (UniProt P54646+O43741+P54619+Q9UGJ0+Q9Y478+Q13131+Q9UGI9). Description: AMP-dependent Kinase enzyme assay. An in vitro enzyme assay that detects ADP turnover that is directly proportional to AMPK activity. This uses naive AMPK that is activated during the assay with MK-8722. The class given is functional. Also on record: scale not given: direction of the effect not stated beside the values. The note with it: 30 µM.
On to `Cn1cc(N2CCN(c3ccc(C#N)cc3Br)CC2=O)cn1`, for which the Percent Effect was -4.14%.
In the case of `Cn1cc(C(=O)NCCc2ccc(OC3CCCC3)cc2)ccc1=O` it was 0.292%.
Under `CN(C)c1nc2c(c(=O)[nH]1)CCN(C(=O)C1CCCO1)C2` (stereo not given) stands 2.77%; under `O=C(C1CCCN(c2nc3ccccc3cc2CO)C1)N1CCCC1` (stereo not given), 9.42%; under `COC(=O)CSCc1noc(-c2ccc(Cl)cc2)n1`, -9.28%.
In the case of `c1ccc(Cc2noc(-c3ccc(NCC4CCCOC4)nc3)n2)cc1` (stereo not given) it was 6.64%; in that of `Cc1nc[nH]c1CN1CCC(C2CCN(CCc3ccccc3)C2)CC1` (stereo not given), -0.168%; in that of `CC(C)COc1cncc(N2CCCC(CC(N)=O)C2)n1` (stereo not given), 10.7%.
Take `COc1cccc(-c2ncc(CN3CCOCC(O)C3)s2)c1` (stereo not given): the Percent Effect amounted to 2.77%.
Under `CC(C)[C@@H]1CN(C(=O)C2(c3ccccc3)CC2)C[C@H]1C(=O)O` stands -2.56%; under `COc1ccc(C2CN(c3cc(C)ncn3)CCN2C(C)=O)cc1` (stereo not given), 21.4%; under `O=C1C(N2CCOCC2)CCCN1Cc1cccc(C(F)(F)F)c1` (stereo not given), 5.78%.
In the case of `COc1cccc(-n2cc(CN(C)Cc3ccnc(C(C)C)n3)cn2)c1` it was -12.4%; in that of `CCc1nc2n(n1)CC(NCc1nc3ccccc3nc1C)CC2` (stereo not given), -2.35%.
In the case of `Cc1noc(C)c1CN1CCCC1c1nnc2ccccn12` (stereo not given) it was -3.49%; in that of `CCN(CC)c1ncccc1CNCc1cc2ccccc2s1`, -4.57%; in that of `O=C(C1CNCCN1C(=O)CCOc1ccccc1)N1CCCC1` (stereo not given), 8.73%.
Consider `FC(F)(F)c1cc(C2CCCN(Cc3ccncc3)C2)n[nH]1` (stereo not given), for which the Percent Effect came to 3.39%.
In the case of `COc1ccc(C)cc1CN(C)CC(N)=O` it was -2.2%; in that of `CNS(=O)(=O)c1c(C)sc2ccccc12`, 7.5%; in that of `CC(C)Cn1ccnc1CNC(=O)N1CCCC1CN1CCOCC1` (stereo not given), -4.29%.
In the case of `COc1cnc(N2CC(N3CCOCC3)C2)nc1-c1ccnn1C` it was -7.62%; in that of `O=C(NCc1nnc2n1CCC2)c1cccc(Br)c1`, 3.99%; in that of `O=C(NCc1nc[nH]n1)c1cc(COc2cccc(C(F)(F)F)c2)[nH]n1`, -6.06%.
In the case of `CNC(=O)c1cccnc1NCc1ccc(-n2cccn2)cc1` it was -0.487%.
As to `N#CCCN(Cc1ccccn1)C(=O)c1cccc(CN2CCCC2)c1`, the Percent Effect came out at 0.67%.
In the case of `COc1cc(C)c(S(=O)(=O)CC(=O)N(C)C(C)C)cc1OC` it was 5.04%; in that of `CNc1nc(C)c(C(=O)N2C[C@@H](C(=O)O)[C@H](C3CC3)C2)s1`, 3.27%; in that of `CC(C)c1nc(CSc2nnc(-c3cccs3)n2CC(N)=O)no1`, -6.28%.
Consider `NC(=O)CN(Cc1ncc(-c2ccccc2)o1)C1CCCC1`, for which the Percent Effect was -1.01%.
Under `Cc1nn(CC(=O)NCC2(C(N)=O)CCOCC2)c(C)c1Cl` stands 2.14%; under `O=C(Nc1ccccc1C(=O)NCCCN1CCOCC1)c1ccco1`, 0.765%; under `Cn1cc(CN2CCS(=O)(=O)C(C)(C)C2)cn1`, 5.13%.
Under `Nc1cc(C(=O)N2CCC(Oc3cccc(C(F)(F)F)c3)CC2)ccn1` stands -4.01%.
Under `O=C(Nc1ccc(-n2ccc(C(=O)O)n2)cc1)c1ccccc1` stands 4.07%; under `O=C(O)c1ccn(-c2ccc(NC(=O)c3ccccc3Cl)cc2)n1`, 5.04%.
For the molecule `Cc1ccc2occ(CN3CCN(c4ncccn4)CC3)c(=O)c2c1`, the Percent Effect was -1.29%.
Under `Nc1nc(CCCNC(=O)c2ccccc2C2CCNC2)cs1` (stereo not given) stands -5.1%; under `CC(N)C(=O)N1CCC(Oc2cccc(C(F)(F)F)c2)CC1` (stereo not given), -2.71%; under `Cc1cc(NC(=O)NCCO)nn1-c1ccc(Cl)cc1Cl`, -2.67%.
